We go through eleven compounds from PubChem BioAssay (NCI).

Common to all, as to experiment: NCI-60 one-dose screen, 48 h (100 = growth as untreated, 0 = no growth, -100 = all killed)
What all share (settings): 10 µM unless noted

In assay [1] the test system is HCT-15 colon.
Assay [2] concerns HT29 colon.
Assay [3] relates to SNB-75 CNS.
Assay [4] concerns SNB-19 CNS.
The subject of assay [5] is U251 CNS.
Assay [6] has as its system PC-3 prostate.
The test system of assay [7] is SK-MEL-5 melanoma.
The subject of assay [8] is UACC-62 melanoma.
Assay [9] deals with LOX IMVI melanoma.
Assay [10] concerns SK-MEL-28 melanoma.

Each structure is given as a SMILES string. This is part of a sample that, as a whole, favours compounds with a hit. Of some 83,000 tested, about 20% had one in any assay.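 Note: values are percent growth. 100 is the growth of untreated cells, values between 100 and 0 indicate rising inhibition; between -100 and 0 indicates cell death.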 A number with no mark means an inactive call. The source made the active and inactive calls. How the source made its calls: active means growth percent below 10; inactive means the rest.

Regarding `C=CCc1cc2c(cc1OCC)OCO2`, the growth in assay [1] is 96.5%; in [2] it was 87.7%; in assay [3], 106%; in [4], 99.7%; in assay [5], 107%; in assay [6], 80.8%. Further, the growth in assay [7] was 103%; in assay [8] it was 108%; in [9], 94.2%; in assay [10], 102%.
Turning to `O=P1(NCCCl)OCCCN1CCCl` (stereo not given), the growth is 98.9% in [1]; 103% in [2]; 115% in assay [3]; 111% in assay [4]; 117% in assay [5]; 93.7% in [6]. For the same compound, the growth in assay [7] was 112%; in assay [8], 107%; in assay [9], 99.8%; in assay [10] it was 116%.
On to `CCCCCCCC[n+]1ccc2ccccc2c1`, for which the growth in assay [1] is 99.7%; in [2] it was 42.4%; in assay [3], 69.4%; in assay [4] it was 53.8%; in assay [5] it was 66%; in [6] it was 35%. Further, the growth was -19.4% (active) in [7], 25.5% in assay [8], 63.6% in assay [9] and 61.2% in [10].
For `COc1cc(/C=N/C2=C(C#N)C(c3ccco3)c3c(c4cc(C)ccc4oc3=O)O2)cc(OC)c1OC` (stereo not given), the growth in assay [1] was 91.8%; in [2] it was 109%; in [3] it was 82.7%; in assay [4], 98.2%; in assay [5], 96.6%; in assay [6], 89.9%. Also, the growth is 93.5% in [7], 55.6% in assay [8], 88.5% in assay [9] and 81.7% in assay [10].
For the compound `CC[C@@H]1[C@@H](C)O[C@@](O)([C@@H](C)[C@H](O)[C@H](C)[C@H]2OC(=O)/C=C/C=C/[C@H](C)[C@@H]([C@@H](C)[C@@H](O)[C@H](C)[C@@]3(O)C[C@@H](O[C@H]4C[C@@H](O)[C@H](O)C(C)O4)[C@H](CC)[C@@H](C)O3)OC(=O)/C=C/C=C/[C@@H]2C)C[C@H]1O[C@@H]1C[C@@H](O)[C@H](O)C(C)O1` (stereo not given in full), the growth was -84.4% (active) in assay [1]; -84% (active) in assay [2]; -97.6% (active) in [3]; -81.6% (active) in assay [4]; -92.8% (active) in assay [5]; -88.4% (active) in assay [6]. Also, the growth was -96.2% (active) in assay [7], -73.3% (active) in assay [8], -94% (active) in assay [9] and -92.1% (active) in assay [10].
On to `COC(=O)[C@H](Cc1ccccc1)NC(=O)c1csc([C@@H](C[C@H](C(C)C)N(C)C(=O)[C@@H](NC(=O)[C@H]2CCCN2C)C2CC2)OC(C)=O)n1`, for which the growth is 18.7% in [1]; 8.98% (active) in assay [2]; 39.2% in [3]; 59.5% in [4]; 13.3% in assay [5]; 13.2% in assay [6]. In addition, the growth in [7] is 29.4%; in assay [8], 38.2%; in assay [9], 16.8%; in assay [10], 51.4%.
Take `CC(=O)[O][Hg][O]C(C)=O`: the growth in assay [1] was 93.8%; in [2], 73.8%; in [3], 72.6%; in assay [4] it was 110%; in assay [5], 84.6%; in [6] it was 86.3%. The growth was 102% in assay [7], 97.2% in [8], 70.9% in [9] and 106% in [10].
Regarding `C#Cc1ccc2c(c1)C(c1ccccc1)=NCC(=O)N2C`, the growth was 26.4% in assay [1]; 13.1% in assay [2]; 53.9% in [3]; 46.6% in [4]; 36.9% in [5]; 54.4% in assay [6]. Besides, the growth was 34.7% in [7], 31% in assay [8], 44.4% in assay [9] and 59.1% in assay [10].
Regarding `COC(=O)[C@@H](C)C[C@H](Cc1ccccc1)NC(=O)c1csc([C@@H](C[C@H](C(C)C)N(C)C(=O)[C@@H](NC(=O)[C@H]2CCCCN2C)C(C)C)OC(C)=O)n1`, the growth in assay [1] is 15%; in [2] it was 5.25% (active); in [3] it was 5.98% (active); in [4], 65.6%; in assay [5], -1.97% (active); in assay [6], 7.77% (active). Further, the growth is -50.2% (active) in assay [7], 41.7% in assay [8], 14.2% in [9] and 39.2% in assay [10].
As to `Nc1ccc(Cl)cc1`, the growth was 100% in assay [1]; 97.5% in assay [2]; 88.3% in [3]; 103% in [4]; 96.9% in [5]; 86% in [6]. In addition, the growth in [7] was 99.7%; in assay [8] it was 101%; in assay [9], 92.8%; in [10], 109%.
Regarding `COC(=O)[C@@H](C[C@H](Cc1ccccc1)NC(=O)c1csc([C@@H](C[C@H](C(C)C)N(C)C(=O)[C@@H](NC(=O)[C@H]2CCCCN2C)C(C)C)OC(C)=O)n1)NC(=O)OCc1ccccc1`, the growth in [1] is 9.05% [9.5 µM] (active); in assay [2], -19.6% [9.5 µM] (active); in assay [3], 25.6% [9.5 µM]; in [4] it was 25.4% [9.5 µM]; in assay [5] it was 6.82% [9.5 µM] (active); in assay [6], 32.2% [9.5 µM]. The growth in [7] was -3.63% [9.5 µM] (active); in assay [8], 27.1% [9.5 µM]; in assay [9] it was 14.7% [9.5 µM]; in assay [10], -52.6% [9.5 µM] (active).
